# Assay outcomes: PubChem, National Center for Advancing Translational Sciences (NCATS)
# The sample as a whole holds a higher share of hits than the screen did.
# Pf Dd2 inh: qHTS Primary assay for Inhibitors of Plasmodium falciparum Dd2 growth in vitro. P. falciparum Dd2 growth, SYBR Green, 72 h. Potency, µM (series often up to 28.9 µM), for inactives: top-dose activity, negative = inhibition, usual class: inhibitors. hit rate 4.3% among 120,000; active = well fitted inhibition curve with a large enough effect;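 also: plate controls were DMSO vehicle for no effect and reference drug for full effect; nearly all actives have a fitted effect of over 65% in size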
#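 Readout: SYBR Green fluorescence, 485 nm excitation, 535 nm emission, after ~16 h lysis at 37C. Before that, Dd2-infected red cells (2.5% hematocrit) grew 72 h with compound, 29 uM top final concentration.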
# * hit, by the source's call; i = inactive; [ ] = dose if it differs, or a comment. Potency is read from the fitted curve at half-maximal effect.
SMILES,Pf Dd2 inh
COc1ccc(Cn2c(C(=O)O)c(CNC3CCC(C)CC3)c3ccc(C)cc32)cc1 (centres undefined),-9%
Cc1cc2nc3n(c(=O)c2n1CC(=O)NCc1ccc(F)cc1)CCCC3,125%
Cc1ccccc1-c1onc(C)c1C(=O)NCCc1ccc(F)cc1,i
Cc1c(Cl)cccc1NC(=O)Cn1ccn2nc3c(c2c1=O)CCCCC3,i
COc1ccc(NC(=O)c2nnn(-c3ccc(C(C)C)cc3)c2C)c(OC)c1,i
COc1ccc(-c2c3c(nc4sc(C(=O)Nc5ccc(Cl)cc5)c(N)c24)CC(C)(C)CC3=O)cc1,0.063µM*
NC(=O)c1cccc(-c2n[nH]c3c2CC(=O)N(CC2CCOCC2)C3)c1,4%[44.1 µM]
Cc1ccc(C(=O)N2CCC(Cn3c(C)cnc3C3CCC3)CC2)cn1,-8%
CCOc1ccc(N2C(=O)N(Cc3ccc(C)cc3C)c3ccccc3S2(=O)=O)cc1,10µM*
O=C(CN1C(=O)C2(SCC(=O)N2c2ccccc2)c2ccccc21)NCCc1ccccc1 (centres undefined),16%
COc1ccccc1OCCNC(=O)C(C)C1CCOCC1 (centres undefined),-1%
CCN1CC(C(=O)N2CCN(Cc3cccc(F)c3)C(=O)C2)CC1=O (centres undefined),-2%
CC(Oc1ccccc1)C(=O)N1CCC(n2cc(-c3nc(C(C)C)no3)nn2)C1 (centres undefined),i
CC(C)CCN1CCCC2(C1)C(=NC1CCCC1)NC(=O)N2c1cccnc1 (centres undefined),-14%
COc1ccc(CCNC(=O)Cn2cccc2-c2nc(-c3ccc(F)cc3)no2)cc1OC,i
O=C(NCc1ccco1)C1CC(c2ccccc2)CN(C(=O)c2ccc(F)cc2)C1 (centres undefined),-7%
O=C(C1CC1)N1CCN(C2CCN(Cc3ccccn3)C2=O)CC1 (centres undefined),5%
O=C1c2cnc(-c3ccc(CO)cc3)nc2OCCN1Cc1ccc(F)cc1F,-41%[44.1 µM]
O=C(Nc1nccs1)c1ccc2c(c1)OCCN(CCC(F)(F)F)C2,-7%[44.1 µM]
O=C(NC[C@H]1Cn2c(-c3ccc4c(c3)OCCO4)cnc2CO1)C1CC1,-8%[44.1 µM]
CCc1cc(=O)n(CC(=O)Nc2ccc3c(c2)OCO3)c(-c2cccc(F)c2)n1,i
COc1ccccc1C(=O)N1CCn2c(nnc2C2CCNCC2)C1,13%
CCN1c2cc(C(=O)Nc3ccc(C)c(Cl)c3)ccc2C(=O)N2CCCC21 (centres undefined),-22%
CC(=O)NC1CCN(C(=O)N2CC3CC(C2)[C@H]2CCCC(=O)N2C3)CC1 (some centres undefined),8%
COc1ccccc1NC(=O)C1CCCN(c2nnc(C)c3c(C)n(-c4ccccc4)nc23)C1 (centres undefined),-5%
SMILES,Pf Dd2 inh
Cc1cccc(S(=O)(=O)c2cn(Cc3ccccc3)c3cc(N4CCCC(C)C4)c(F)cc3c2=O)c1 (centres undefined),i
Cc1cnc(CCNC(=O)NC(C)(C)C)n1Cc1ccccc1,4µM*
Clc1ccc(CN2CCc3nc(N4CCN(c5ccccn5)CC4)ncc3C2)cc1,-5%
Cc1ccc(CNC(=O)C2CCCCC(=O)N2)o1 (centres undefined),i
CN(C)c1ccc(CN2CCNc3cc(Nc4ccccc4)ncc3C2)cc1,5.6µM*
COCCNc1ccc(-c2noc([C@@H]3CCCN3Cc3cc(OC)c(OC)c(OC)c3)n2)cn1,8.9µM*
c1nc(N2CCOCC2)c2c3c(sc2n1)CN(CC1CCCCC1)CC3,2.8µM*
CN1CCC(Oc2ncccc2C(=O)O)CC1,33%
OC(COc1ccccc1-c1ccncc1)CN1CCOCC1 (centres undefined),-12%
CC(C)CC(=O)Nc1ccc2nc(SCC(=O)N3CCCC3)sc2c1,-3%
O=C(NCc1cccs1)C1CCc2nc(N3CCN(C(=O)C4CCC4)CC3)sc2C1 (centres undefined),5µM*
COCCOC1CCOC2(CCN(C(=O)Cc3c(C)noc3C)CC2)C1 (centres undefined),15%
COc1ccccc1C(=O)Nc1ccc2ncnc(N3CCCCC3)c2c1,i
Cc1cc(S(=O)(=O)N2C[C@@H](F)C[C@H]2C(=O)N2CCc3ccccc3C2)ccc1F,37%
O=C(c1ccccn1)N1CCC(N(Cc2cccnc2)C2CCOCC2)CC1,i
COCC1CN(C(C)=O)CC12CCN(Cc1ccc(F)c(F)c1)CC2 (centres undefined),0%
CN1C(=O)CC[C@]2(C(=O)NCc3cccs3)CCCC[C@@H]12,9%
Cc1c(C(=O)Nc2cc(F)ccc2F)sc2nc(-c3ccc(F)cc3)cn12,i
COc1cccc(N2C(=O)CSC23C(=O)N(Cc2ccccc2F)c2ccccc23)c1 (centres undefined),-19%
CN1CCCC1c1nc(C2CN(C(=O)c3ccco3)C2)no1 (centres undefined),-6%
O=C(CC1CCCN(c2cnn(CC3CC3)c(=O)c2)C1)NCCN1CCCC1 (centres undefined),-10%
O=C(COc1ccc(-c2nnc3n2CCCC3)cc1)NCc1ccc2c(c1)OCO2,10µM*
COC[C@@H]1CN(c2ncccn2)C[C@H]1C(=O)NCc1ccccn1,-9%
CC(=O)C1=C(c2ccccc2)N(C(C)=O)n2c(nnc2C2CCCCC2)S1,1.1µM*
CN1C[C@@H](NS(=O)(=O)c2ccc(C#N)cc2)C[C@H]1c1nc(-c2ccncc2)no1,i
SMILES,Pf Dd2 inh
O=C(NC1CCN(Cc2ccccc2)CC1)c1ccc(Cn2c(=O)c3ccccc3n(Cc3ccc(Cl)cc3)c2=O)cc1,5µM*
COC(=O)c1ccc2nc(C[C@@H]3C[C@@H](C(C)C)[C@H](CNC4CCOCC4)C=C3C)[nH]c2c1,-20%
COc1cc(=O)n2c(c1C(=O)Nc1ccc(C#N)cc1)CCCC2,-30%
COc1ccc(C(C)=O)cc1CSc1nc(NCCc2ccccc2)c2ccccc2n1,11µM*
N#Cc1cccc(C(=O)N2CCNc3cnc(Nc4cccc(F)c4)nc3C2)c1,i
Cc1ccc(C)c(N2CCN(C(=O)CN3CCSc4ccccc43)CC2)c1,7%
C[S+](=O)([O-])N1CC2(Cc3ccccc31)CN([S+](=O)([O-])c1cccs1)C2,-30%
COc1ccc(CNC(=O)C[C@@H]2c3nc(NC(=O)c4cccs4)sc3C[C@@H]3[C@](C)(CO)[C@H](O)CC[C@]32C)cc1,4µM*
Cc1cccc(CC(=O)N2CCC3(CC2)CC(N(C2CC2)S(C)(=O)=O)CCO3)c1 (centres undefined),i
COc1cccc(C(=O)N2CCC3(CC2)N(C)C(=O)CS3(=O)=O)c1,-1%
Cc1cc(N2CCN(C)CC2)nc2ccc(NC(=O)Nc3ccccc3Cl)cc12,3.2µM*
Cc1cccc(CN2CCc3c(n(Cc4cccnc4)n(-c4ccccc4)c3=O)C2)n1,5%[44.1 µM]
COc1ccc(N2Cc3c(NCCc4ccc(Cl)cc4)ncnc3N(C)CC2=O)cc1,i
CCOC(=O)c1cccc(NC(=O)c2cc3c(-c4cccc(OC)c4)nn(C)c3s2)c1,-7%
CN(C)CCNC(=O)c1c(OCC2CC2)cc(=O)n2c1CCOCC2,-12%
COCCC(=O)N1CCc2nc(N3CCN(C)CC3)sc2C1,6%
Cc1ccnc(NC(c2ccccc2F)c2ccc3cccnc3c2O)c1 (centres undefined),6.3µM*
CC(C)CN1CCCC(c2nc3ccc(F)cc3c(=O)[nH]2)C1 (centres undefined),5µM*
Cc1[nH]cnc1-c1nccn1Cc1nnnn1-c1ccccc1,27%
CCc1ccc(Oc2c(C(F)(F)F)oc3c(CN4CCN(CC)CC4)c(O)ccc3c2=O)cc1,0.1µM*
CC(C)C(=O)N1CCC(Cc2nc(C3CCOCC3)no2)CC1,68%
